{"source": "paper PMC4552634", "about": "“A New Set of Chemical Starting Points with Plasmodium falciparum Transmission-Blocking Potential for Antimalarial Drug Discovery” (PLoS ONE, 2015)", "note": "In all, about 13,000 compounds went through this assay and about 3,200 (25%) showed an effect of 50% or more. The list shows a part of the results."}
{"tested_on": "P. falciparum stage V gametocytes", "design": "BacTiter-Glo ATP luminescence viability of purified stage V gametocytes in 384-well plates, per cent inhibition versus DMSO", "details": "48 h, 5 µM; inhibitor", "units": {"% Inhibition": "%"}}
{"smiles": "NC(=O)c1cccc(C(=O)Nc2cccc(-c3cccc(-c4nc5ccc(C(F)(F)F)cc5[nH]4)c3)c2)c1", "note": "[TCMDC-132199]", "% Inhibition": -28.51}
{"smiles": "COc1ccc2nc(N3CCNCC3)nc(NCCCc3ccccc3)c2c1", "note": "[TCMDC-138367]", "% Inhibition": 61.05}
{"smiles": "Cc1cc(N)c2cc(NC(=O)CCC(=O)Nc3ccc4nc(C)cc(N)c4c3)ccc2n1", "note": "[TCMDC-139503]", "% Inhibition": 21.97}
{"smiles": "Oc1c(Br)cc2oc3c(c2c1CNCc1ccccc1)CCCC3", "note": "[TCMDC-124248]", "% Inhibition": 19.71}
{"smiles": "c1ccc(CCNCc2ccc(-c3ccc(CNCc4ccc5c(c4)OCO5)cc3)nc2)cc1", "note": "[TCMDC-141648]", "% Inhibition": 21}
{"smiles": "N#Cc1ccnc(-c2ccc(CNC3CCN(CC4Cn5c(=O)ccc6ccc(F)c4c65)CC3)cc2)c1", "note": "(stereo not drawn) [TCMDC-134408]", "% Inhibition": -28.26}
{"smiles": "CC(O)C1CCCCN1C(=O)c1cccc(-c2cccc(-c3nc4ccccc4[nH]3)c2)c1", "note": "(centres unmarked) [TCMDC-132313]", "% Inhibition": 8.745}
{"smiles": "CCN(CC)C(=O)C1CCCN(C(=O)Nc2cc(C(F)(F)F)cc(C(F)(F)F)c2)C1", "note": "(stereo not drawn) [TCMDC-124042]", "% Inhibition": -75.6}
{"smiles": "Cc1[nH]c(C)c(-c2ccc(-c3ccc(C#N)cc3)nc2)c(=O)c1Br", "note": "[TCMDC-136169]", "% Inhibition": 28.48}
{"smiles": "O=C(/C=C/c1ccc(Cl)c(Cl)c1)NCCCCCN1CCC(NC(=O)c2ccc3ccccc3c2)CC1", "note": "[TCMDC-135869]", "% Inhibition": -22.99}
{"smiles": "Cc1cccc2[nH]c(-c3ccc(-c4ccc(NC(=O)C(=O)c5cccn5C)cc4)cc3)nc12", "note": "[TCMDC-136908]", "% Inhibition": 78.98}
{"smiles": "CCCCCCc1ncc(-c2cc3cc(O)c(-c4ccccc4)cc3oc2=O)s1", "note": "[TCMDC-124096]", "% Inhibition": -4.644}
{"smiles": "CCc1ccc(C2CCN(CCCCNC(=O)c3ccc(-c4ccc(Cl)cc4)cc3)CC2)c(O)c1", "note": "[TCMDC-138548]", "% Inhibition": 18.22}
{"smiles": "CC(C)CCOc1ccc(NC(=O)c2cccs2)cc1", "note": "[TCMDC-125121]", "% Inhibition": 83.04}
{"smiles": "O=C(Nc1cccc(CN2CCCN(Cc3ccc(F)cc3)CC2)c1)c1cc2ccccc2s1", "note": "[TCMDC-141876]", "% Inhibition": 71.77}
{"smiles": "Cc1nc2c(-n3cc(Cn4ccnc4)c4ccccc43)ncnc2n1-c1ccc(Cl)cc1Cl", "note": "[TCMDC-136514]", "% Inhibition": 37.26}
{"smiles": "CC[C@@H]([C@@H](CC(C)C)C(=O)N[C@@H](CCCCNC(=O)OCc1ccccc1)C(=O)Nc1ccccn1)N(O)C=O", "note": "[TCMDC-137163]", "% Inhibition": 20.28}
{"smiles": "CCN(CC)CCN1C(=O)c2oc3ccc(Cl)cc3c(=O)c2C1c1ccc(SC)cc1", "note": "(stereo not drawn) [TCMDC-124623]", "% Inhibition": 3.621}
{"smiles": "COc1c(C2CCN(CCCCNC(=O)c3ccc(-c4ccc(C(F)(F)F)cc4)c(C(=O)OC(C)C)c3)CC2)ccc2c1CCCC2", "note": "[TCMDC-138744]", "% Inhibition": 32.47}
{"smiles": "COc1ccc(NC(=O)c2ccc(-c3nc(-c4ccccc4)cs3)cc2)cc1N1CCN(C)CC1", "note": "[TCMDC-138980]", "% Inhibition": -14.93}
{"smiles": "COc1cccc(-c2cc3nc4c(c(NCCCn5ccnc5)n3n2)CCCC4)c1", "note": "[TCMDC-124388]", "% Inhibition": -20.83}
{"smiles": "Oc1cccc(Nc2ccnc3cc(-c4nccs4)ccc23)c1", "note": "[TCMDC-138297]", "% Inhibition": -47.13}
{"smiles": "COc1cccc(NC(=O)Nc2ccc(C)c(-c3ccc(C(=O)Nc4ccncc4)cc3)c2)c1", "note": "[TCMDC-133704]", "% Inhibition": -18.6}
{"smiles": "NC1=NC(c2ccccc2)(c2ccccc2)C(=O)N1Cc1ccc(-c2ccncc2)cc1", "note": "[TCMDC-136894]", "% Inhibition": 25.37}
{"smiles": "CC[C@H](C)CNC(=O)c1cccc(-c2ccc(CN3CCC(N4CCCC4)CC3)cc2)n1", "note": "[TCMDC-134249]", "% Inhibition": 57.67}
{"smiles": "CC(Cc1ccc(SCCSc2ccccc2)cc1)NCC(O)c1cccc(Cl)c1", "note": "(stereo not drawn) [TCMDC-131515]", "% Inhibition": 37.98}
{"smiles": "NS(=O)(=O)c1cccc(Nc2nccc(-c3c(-c4cccc(NC(=O)c5c(F)cccc5F)c4)nn4ccccc34)n2)c1", "note": "[TCMDC-135780]", "% Inhibition": -65.73}
{"smiles": "CC(c1cccc(S(=O)(=O)NCc2ccc(Cl)cc2Cl)c1)N1CCC(N2CCCCC2)CC1", "note": "(stereo not drawn) [TCMDC-133564]", "% Inhibition": -22.09}
{"smiles": "COc1ccc(-c2ccc(CNC(=O)c3ccc(Cl)cc3)c(F)c2)cc1CN1CCCN(C)CC1", "note": "[TCMDC-133369]", "% Inhibition": -6.152}
{"smiles": "CC(C)NCc1cccc(-c2cccc(NC(=O)c3cccc(Cl)c3)c2)c1", "note": "[TCMDC-132658]", "% Inhibition": 93.91}
{"smiles": "Clc1ccc(CNc2ccnc(NCCc3coc4ccccc34)n2)c(Cl)c1", "note": "[TCMDC-135113]", "% Inhibition": 37.58}
{"smiles": "O=C(NCCCCN1CCN(c2cccc3ccccc23)CC1)c1ccc(NC(=O)c2ccc(Cl)cc2)cc1", "note": "[TCMDC-138514]", "% Inhibition": -0.4742}
{"smiles": "CN1CCN(CC(=O)Nc2cccc(-c3ccc(-c4nc5ccc(F)cc5[nH]4)cc3)c2)CC1", "note": "[TCMDC-136978]", "% Inhibition": 78.56}
{"smiles": "CC(Cc1ccc(NC(=O)c2ccc(CNCCCCc3ccccc3)cc2)cc1)NCCc1cccc(Cl)c1", "note": "(centres unmarked) [TCMDC-139866]", "% Inhibition": 129.2}
{"smiles": "COc1ccc2ncc(Cl)c([C@H](O)CN3CCC(NCc4cc5c(cn4)OCCO5)CC3)c2c1", "note": "[TCMDC-135469]", "% Inhibition": 53.55}
{"smiles": "CCCCn1c(Sc2ccc(C#N)c([N+](=O)[O-])c2)nnc1-c1cccc(Cl)c1", "note": "[TCMDC-135579]", "% Inhibition": 86.95}
{"smiles": "O=C(Nc1ccc(-c2cccc(-c3nc4ccccc4[nH]3)c2)cc1)Nc1ccc(F)c(F)c1F", "note": "[TCMDC-133237]", "% Inhibition": 3.705}
{"smiles": "CN1CCN(CC(=O)Nc2ccc(-c3ccc(-c4nc5cc(C(F)(F)F)ccc5[nH]4)s3)cc2)CC1", "note": "[TCMDC-136976]", "% Inhibition": 14.59}
{"smiles": "Cc1cc(C)cc(OCC(O)CN(Cc2cc(Cl)cc(Cl)c2)C(=O)Nc2ccc([N+](=O)[O-])cc2)c1", "note": "(stereo not drawn) [TCMDC-141478]", "% Inhibition": -6.134}
{"smiles": "CC(=O)Nc1ccc(OCCN(Cc2ccccc2OC(F)(F)F)c2ccc(C(F)(F)F)c(C#N)c2)c(Cl)c1", "note": "[TCMDC-132792]", "% Inhibition": 45.86}
{"smiles": "Cc1ccc(NC(=O)c2ccc3ncccc3c2)cc1OC1CCN(Cc2ccco2)C1", "note": "(centres unmarked) [TCMDC-133985]", "% Inhibition": 61.5}
{"smiles": "CCC(C)(C)c1ccc(OCCCC(=O)Nc2ccc(Cl)c([N+](=O)[O-])c2)c(C(C)(C)CC)c1", "note": "[TCMDC-125721]", "% Inhibition": -38.1}
{"smiles": "C/C=C/COc1ccc2ccccc2c1CNCCCCCCCCNCc1c(OC/C=C/C)ccc2ccccc12", "note": "[TCMDC-137844]", "% Inhibition": 118.6}
{"smiles": "CC(C)(C)c1ccc(NC(=O)c2cccc(CN3CCCN(Cc4ccsc4)CC3)c2)cc1", "note": "[TCMDC-135992]", "% Inhibition": -46.34}
{"smiles": "FC(F)(F)Oc1ccc(-c2cnc3ccc(NCc4ccncc4)nn23)cc1", "note": "[TCMDC-136681]", "% Inhibition": 34.75}
{"smiles": "COc1ccc(Cl)cc1C(=O)Nc1ccc(-c2nc3ccccc3[nH]2)cc1", "note": "[TCMDC-125808]", "% Inhibition": 9.6}
{"smiles": "Oc1ccccc1CN1CCC2(CCCN(Cc3ccccc3F)C2)C1", "note": "(centres unmarked) [TCMDC-124620]", "% Inhibition": 28.07}
{"smiles": "CN1CCN(c2cccc(-c3nnc(-c4cccc(OCC(=O)NCc5ccc(C(F)(F)F)cc5)c4)o3)c2)CC1", "note": "[TCMDC-134943]", "% Inhibition": 0.9055}
{"smiles": "Cc1nc2ccc3ccc(CNc4ccc(C#N)cc4)cc3c2c(=O)[nH]1", "note": "[TCMDC-137846]", "% Inhibition": -36.65}
{"smiles": "N#Cc1ccc(CN2CCCN(Cc3cccc(NC(=O)c4ccc(Cl)c(Cl)c4)c3)CC2)cc1", "note": "[TCMDC-141823]", "% Inhibition": -56.24}
{"smiles": "COc1ccc2nccc([C@@H](O)CN3CCC(NC(=O)C(c4ccsc4)N4CCN(c5ccccc5OC)CC4)CC3)c2c1", "note": "(stereo partly drawn) [TCMDC-140994]", "% Inhibition": -19.96}
{"smiles": "O=C(Nc1ccc2c(c1)CCN2C1CCN(Cc2ccc(F)cc2Cl)C1)c1ccco1", "note": "(centres unmarked) [TCMDC-135068]", "% Inhibition": -23.63}
{"smiles": "CCc1cc(N2CCN(c3ccccc3F)CC2)nc(SCc2ccc(C(=O)NC3CC3)o2)n1", "note": "[TCMDC-124808]", "% Inhibition": 29.7}
{"smiles": "Cc1ccccc1Cn1c(CN2CCC(C(=O)NC3CC3)CC2)cc2ccccc21", "note": "[TCMDC-134259]", "% Inhibition": 50.21}
{"smiles": "CCOc1cc(C)ccc1N1CCN(CCN2CCC(NC(=O)c3ccc(-c4ccc(C#N)cc4)cc3)CC2)CC1", "note": "[TCMDC-138866]", "% Inhibition": 88.4}
{"smiles": "O=S(=O)(Nc1ccc2nccc(N3CCNCC3)c2c1)c1ccc2oc3ccccc3c2c1", "note": "[TCMDC-139406]", "% Inhibition": -1.818}
{"smiles": "N#Cc1ccc(Cn2ccc3c4c(N)nc(N)nc4ccc32)cc1", "note": "[TCMDC-137820]", "% Inhibition": 103.8}
{"smiles": "FC(F)(F)CNc1nc(Nc2ccc3ncccc3c2)nc2[nH]ccc12", "note": "[TCMDC-132120]", "% Inhibition": 26.12}
{"smiles": "Cc1nc(N)nc(N)c1-c1ccc(Br)c(Br)c1", "note": "[TCMDC-137372]", "% Inhibition": 14.5}
{"smiles": "Cc1[nH]c2ccccc2c1C1=CCN(CCCCCC23CCCc4cccc(c42)NC3=O)CC1", "note": "(stereo not drawn) [TCMDC-140463]", "% Inhibition": -65.61}
{"smiles": "COc1ccc(CCNCCCCCCNCCc2ccc(-c3ccccc3)cc2)cc1OC", "note": "[TCMDC-131267]", "% Inhibition": 96.14}
{"smiles": "CC(C)(C)c1ccc(CN(C[C@@H](O)CNS(=O)(=O)c2cc(Cl)cc(Cl)c2)C(C)(C)C)cc1", "note": "[TCMDC-135386]", "% Inhibition": -63.29}
{"smiles": "O=C(Nc1ccc(-c2ccccc2)cc1)Nc1cccc(Cn2ncc(N3CCNCC3)c(Cl)c2=O)c1", "note": "[TCMDC-141920]", "% Inhibition": -37.77}
{"smiles": "Fc1ccc2[nH]c(-c3cccc(-c4cccc(CNCc5cnn(-c6ccccc6)n5)c4)c3)nc2c1.O=C(O)C(F)(F)F", "note": "[TCMDC-132976]", "% Inhibition": -2.641}
{"smiles": "O=C(/C=C/c1ccc(Cl)c(Cl)c1)NCCCCCN1CCCN(C(=O)Nc2ccc(Cl)c(Cl)c2)CC1", "note": "[TCMDC-135759]", "% Inhibition": -47.93}
{"smiles": "CN1CCN(c2ccnc3ccc(NC(=O)Nc4ccc(-c5ccncc5)c(C#N)c4)cc23)CC1", "note": "[TCMDC-139268]", "% Inhibition": 80.15}
{"smiles": "Fc1ccc(Nc2n[nH]c(CNC3CCN(Cc4ccc(Cl)c(Cl)c4)CC3)n2)cc1", "note": "[TCMDC-138655]", "% Inhibition": -23.76}
{"smiles": "CN(C)c1ccc(-c2ccc(C(=O)NC3CCN(Cc4cccc(C(F)(F)F)c4)CC3)s2)cc1", "note": "[TCMDC-134365]", "% Inhibition": -28.78}
